The text below walks through data of the supplement of paper PMC6411743.

± gives the standard deviation of the averaged measurements. The full data set covers some 5,400 targets. This sample favours those with the largest changes.

Chain of UniProt Q8NEY8 (Q8NEY8 whole entry, one chain of several): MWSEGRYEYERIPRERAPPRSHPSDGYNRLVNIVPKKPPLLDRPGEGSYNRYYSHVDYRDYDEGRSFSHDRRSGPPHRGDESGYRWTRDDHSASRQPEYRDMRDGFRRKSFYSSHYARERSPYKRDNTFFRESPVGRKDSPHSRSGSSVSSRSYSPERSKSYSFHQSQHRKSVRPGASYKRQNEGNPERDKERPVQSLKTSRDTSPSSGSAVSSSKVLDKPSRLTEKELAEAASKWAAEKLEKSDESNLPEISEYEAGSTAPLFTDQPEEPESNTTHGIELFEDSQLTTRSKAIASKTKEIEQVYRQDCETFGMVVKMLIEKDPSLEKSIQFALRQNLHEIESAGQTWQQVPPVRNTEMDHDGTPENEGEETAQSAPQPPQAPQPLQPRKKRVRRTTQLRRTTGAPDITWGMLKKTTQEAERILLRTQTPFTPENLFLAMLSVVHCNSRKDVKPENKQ
Chain of UniProt Q13615 (Q13615 whole entry, one chain of several): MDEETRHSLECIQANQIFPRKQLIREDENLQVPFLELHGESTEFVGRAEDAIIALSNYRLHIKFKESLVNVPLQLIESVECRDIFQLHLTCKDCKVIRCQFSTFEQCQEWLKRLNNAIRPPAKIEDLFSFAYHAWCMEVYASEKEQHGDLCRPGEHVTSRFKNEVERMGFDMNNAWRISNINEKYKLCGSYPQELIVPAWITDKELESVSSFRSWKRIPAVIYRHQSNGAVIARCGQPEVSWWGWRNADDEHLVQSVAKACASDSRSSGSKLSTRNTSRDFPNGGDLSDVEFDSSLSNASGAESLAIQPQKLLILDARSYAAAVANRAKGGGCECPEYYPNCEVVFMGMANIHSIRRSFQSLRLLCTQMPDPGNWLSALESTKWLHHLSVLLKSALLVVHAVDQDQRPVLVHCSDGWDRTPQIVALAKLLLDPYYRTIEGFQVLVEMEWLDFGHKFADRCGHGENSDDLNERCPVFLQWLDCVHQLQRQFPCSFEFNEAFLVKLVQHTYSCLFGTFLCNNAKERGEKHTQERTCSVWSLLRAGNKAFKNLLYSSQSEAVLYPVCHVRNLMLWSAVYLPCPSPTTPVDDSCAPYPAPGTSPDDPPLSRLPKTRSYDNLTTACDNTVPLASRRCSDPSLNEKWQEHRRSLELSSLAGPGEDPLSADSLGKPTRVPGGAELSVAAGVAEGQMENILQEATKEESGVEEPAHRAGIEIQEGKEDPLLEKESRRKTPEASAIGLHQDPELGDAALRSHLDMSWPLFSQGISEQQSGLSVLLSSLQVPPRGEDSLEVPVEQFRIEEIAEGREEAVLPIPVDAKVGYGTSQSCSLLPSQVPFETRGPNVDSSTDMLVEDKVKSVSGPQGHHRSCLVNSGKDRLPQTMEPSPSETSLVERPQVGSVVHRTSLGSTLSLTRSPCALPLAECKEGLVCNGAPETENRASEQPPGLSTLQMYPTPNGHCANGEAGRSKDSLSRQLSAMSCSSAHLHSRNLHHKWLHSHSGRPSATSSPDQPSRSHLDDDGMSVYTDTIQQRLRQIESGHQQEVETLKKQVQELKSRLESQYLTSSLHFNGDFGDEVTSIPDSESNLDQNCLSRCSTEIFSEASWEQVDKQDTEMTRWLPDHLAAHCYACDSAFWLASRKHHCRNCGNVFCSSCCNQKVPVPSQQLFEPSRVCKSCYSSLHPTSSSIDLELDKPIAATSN
Chain of UniProt Q9BQ75 (Q9BQ75 whole entry, one chain of several): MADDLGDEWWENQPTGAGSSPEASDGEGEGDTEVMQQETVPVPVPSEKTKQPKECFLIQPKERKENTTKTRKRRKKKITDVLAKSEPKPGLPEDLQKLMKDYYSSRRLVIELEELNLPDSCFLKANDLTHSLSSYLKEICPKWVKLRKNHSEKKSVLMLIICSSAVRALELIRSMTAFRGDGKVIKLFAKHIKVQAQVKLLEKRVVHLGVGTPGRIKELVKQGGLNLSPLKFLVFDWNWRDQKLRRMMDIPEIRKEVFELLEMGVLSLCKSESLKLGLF
Chain of UniProt O14730 (O14730 whole entry, one chain of several): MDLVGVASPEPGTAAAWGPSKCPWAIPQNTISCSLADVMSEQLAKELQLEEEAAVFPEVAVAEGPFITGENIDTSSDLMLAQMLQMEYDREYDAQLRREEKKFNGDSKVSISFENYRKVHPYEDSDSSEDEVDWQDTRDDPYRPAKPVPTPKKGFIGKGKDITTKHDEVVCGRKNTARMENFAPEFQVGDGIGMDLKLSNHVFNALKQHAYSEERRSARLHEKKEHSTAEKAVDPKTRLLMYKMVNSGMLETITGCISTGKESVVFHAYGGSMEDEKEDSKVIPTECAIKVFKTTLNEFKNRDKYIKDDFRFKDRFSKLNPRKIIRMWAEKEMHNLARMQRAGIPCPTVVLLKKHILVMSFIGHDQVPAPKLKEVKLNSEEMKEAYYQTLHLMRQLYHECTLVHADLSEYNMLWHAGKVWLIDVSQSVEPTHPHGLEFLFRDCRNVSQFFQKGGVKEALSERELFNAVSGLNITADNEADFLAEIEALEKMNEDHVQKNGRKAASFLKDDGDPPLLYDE
Chain of UniProt Q9NZM4 (Q9NZM4 whole entry, one chain of several): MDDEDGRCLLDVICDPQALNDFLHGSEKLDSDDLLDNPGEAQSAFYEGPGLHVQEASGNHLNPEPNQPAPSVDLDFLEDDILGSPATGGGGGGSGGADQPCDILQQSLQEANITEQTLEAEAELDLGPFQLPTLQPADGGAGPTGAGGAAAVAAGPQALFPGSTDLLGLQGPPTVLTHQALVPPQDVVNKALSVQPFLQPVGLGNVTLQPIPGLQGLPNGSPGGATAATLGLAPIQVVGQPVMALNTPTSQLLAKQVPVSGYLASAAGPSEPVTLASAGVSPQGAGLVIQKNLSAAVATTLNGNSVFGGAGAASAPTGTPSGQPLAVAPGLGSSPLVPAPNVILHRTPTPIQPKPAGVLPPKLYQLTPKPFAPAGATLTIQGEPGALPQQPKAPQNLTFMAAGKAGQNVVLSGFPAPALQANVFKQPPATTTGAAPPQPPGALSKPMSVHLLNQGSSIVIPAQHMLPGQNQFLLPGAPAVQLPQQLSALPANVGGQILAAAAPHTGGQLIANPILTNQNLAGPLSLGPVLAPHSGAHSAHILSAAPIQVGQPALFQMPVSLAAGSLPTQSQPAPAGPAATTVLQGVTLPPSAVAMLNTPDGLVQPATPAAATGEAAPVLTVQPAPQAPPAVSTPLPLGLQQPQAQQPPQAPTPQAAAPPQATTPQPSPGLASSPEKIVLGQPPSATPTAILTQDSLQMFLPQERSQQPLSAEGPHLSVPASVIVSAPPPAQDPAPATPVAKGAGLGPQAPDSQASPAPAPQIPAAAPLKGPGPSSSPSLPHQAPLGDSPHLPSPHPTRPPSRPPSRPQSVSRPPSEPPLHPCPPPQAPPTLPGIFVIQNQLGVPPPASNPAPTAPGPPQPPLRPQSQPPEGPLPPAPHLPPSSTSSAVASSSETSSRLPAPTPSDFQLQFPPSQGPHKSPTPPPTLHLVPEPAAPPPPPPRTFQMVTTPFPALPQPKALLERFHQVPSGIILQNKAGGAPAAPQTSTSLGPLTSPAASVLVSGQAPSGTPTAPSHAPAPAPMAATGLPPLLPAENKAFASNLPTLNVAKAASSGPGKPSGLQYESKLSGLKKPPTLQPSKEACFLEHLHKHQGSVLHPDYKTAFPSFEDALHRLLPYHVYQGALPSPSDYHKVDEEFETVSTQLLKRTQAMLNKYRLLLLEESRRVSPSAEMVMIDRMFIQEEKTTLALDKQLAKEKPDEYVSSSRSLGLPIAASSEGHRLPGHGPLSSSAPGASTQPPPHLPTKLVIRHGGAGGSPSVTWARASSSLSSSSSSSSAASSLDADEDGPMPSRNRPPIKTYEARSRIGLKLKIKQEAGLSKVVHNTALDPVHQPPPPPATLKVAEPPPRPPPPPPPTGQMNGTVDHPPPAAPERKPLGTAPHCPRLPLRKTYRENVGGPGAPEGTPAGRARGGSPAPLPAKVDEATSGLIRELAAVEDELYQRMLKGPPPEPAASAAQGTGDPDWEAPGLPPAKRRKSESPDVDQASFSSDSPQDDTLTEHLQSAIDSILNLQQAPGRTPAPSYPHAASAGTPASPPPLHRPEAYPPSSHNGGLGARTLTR
Chain of UniProt Q6NVY1 (Q6NVY1 whole entry, one chain of several): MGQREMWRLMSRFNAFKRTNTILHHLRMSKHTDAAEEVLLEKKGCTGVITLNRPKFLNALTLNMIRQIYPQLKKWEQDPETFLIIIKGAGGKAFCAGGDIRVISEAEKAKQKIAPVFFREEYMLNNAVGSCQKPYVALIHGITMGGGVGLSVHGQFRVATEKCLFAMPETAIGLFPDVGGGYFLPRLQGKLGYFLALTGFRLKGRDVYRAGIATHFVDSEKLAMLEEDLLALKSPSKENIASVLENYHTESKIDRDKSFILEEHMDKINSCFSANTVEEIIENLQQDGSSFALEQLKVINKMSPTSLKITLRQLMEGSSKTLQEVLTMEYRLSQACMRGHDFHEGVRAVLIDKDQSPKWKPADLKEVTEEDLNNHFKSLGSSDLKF
Chain of UniProt Q9Y624 (Q9Y624 whole entry, one chain of several): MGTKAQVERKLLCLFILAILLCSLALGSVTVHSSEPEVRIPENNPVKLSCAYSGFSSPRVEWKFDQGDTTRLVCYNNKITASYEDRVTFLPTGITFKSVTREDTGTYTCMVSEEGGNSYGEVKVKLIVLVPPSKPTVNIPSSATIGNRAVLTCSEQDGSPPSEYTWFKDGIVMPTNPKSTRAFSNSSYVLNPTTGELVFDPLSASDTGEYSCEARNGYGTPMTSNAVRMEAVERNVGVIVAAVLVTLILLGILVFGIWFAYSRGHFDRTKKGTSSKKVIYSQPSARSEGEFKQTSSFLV
Chain of UniProt Q9BTT0 (Q9BTT0 whole entry, one chain of several): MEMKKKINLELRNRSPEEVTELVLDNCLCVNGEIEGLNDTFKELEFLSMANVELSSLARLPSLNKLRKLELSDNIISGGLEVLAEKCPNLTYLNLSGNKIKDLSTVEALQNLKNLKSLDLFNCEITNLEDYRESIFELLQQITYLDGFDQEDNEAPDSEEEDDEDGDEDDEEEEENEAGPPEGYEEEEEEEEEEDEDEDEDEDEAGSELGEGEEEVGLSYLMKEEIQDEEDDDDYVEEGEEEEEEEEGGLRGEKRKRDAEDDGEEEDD

Compound in this experiment: Nc1nc2c(ncn2[C@@H]2O[C@H](COP(=O)(O)OP(=O)(O)OP(=O)(O)O)[C@@H](O)[C@H]2O)c(=O)[nH]1 [guanosine triphosphate]
As to the kind of experiment: NP40-soluble protein abundance relative to vehicle (solubility fold change) (ratio); higher = more soluble protein in presence of GTP. As to conditions: concentration: 0.1mM. The essentials: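 Data come from three independent experiments in which Dounce-homogenised Jurkat crude lysate was treated at eight concentrations from 0.1 to 10 mM. Treatment ran 10 min at room temperature and then 3 min at 37 °C, after which 0.8% NP40 and benzonase were added for 60 min at 4 °C before ultracentrifugation. The supernatant underwent TMT labelling and LC-MS/MS, and vsn-normalised intensities were expressed as fold change against the detergent-processed vehicle in each replicate.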
With G3V394|Q9Y4I1-3 (UniProt Q9Y4I1), the NP40-soluble protein abundance was 1.28 ± 0.16.
Next, E7EW84|Q8TAG9 (UniProt Q8TAG9): 0.9794 ± 0.0039.
For “B1AL05|H0Y6Y8|H0YBU8|Q8N983|Q8N983-2|Q8N983-3|Q8N983-4|Q8N983-6|Q8N983-7 (UniProt Q8N983)” the value was 1.08 ± 0.21; for F2Z2Y4|O00764|O00764-2 (UniProt O00764), 1 ± 0.072.
Next, B3KS98|O15372 (UniProt O15372): 0.992 ± 0.07.
In the case of “A0A0B4J1Z1|C9JAB2|Q16629|Q16629-2|Q16629-3|Q16629-4 (UniProt Q16629)”, the NP40-soluble protein abundance turned out to be 1.089 ± 0.0095.
With E9PRF4|Q15047|Q15047-3 (UniProt Q15047), the NP40-soluble protein abundance was 0.977 ± 0.12.
As for “A0A087WWH3|Q9NZM4|Q9NZM4-2 (UniProt Q9NZM4)”, the NP40-soluble protein abundance amounted to 1.06 ± 0.018.
On to B9ZVT1|Q8IXT5 (UniProt Q8IXT5), for which the NP40-soluble protein abundance is 1.02 ± 0.081.
Turning to “A0A087WY71|Q96CW1|Q96CW1-2 (UniProt Q96CW1)”, the NP40-soluble protein abundance was determined as 1.09 ± 0.11.
For “A0A087WY82|Q9Y624|Q9Y624-2 (UniProt Q9Y624)” the value was 1 ± 0.041; for E9PPH5|Q9BTT0|Q9BTT0-3 (UniProt Q9BTT0), 0.838 ± 0.058.
For A0A087WWS1|Q96FV9 (UniProt Q96FV9) the value was 1.1 ± 0.016; for E9PHG5|Q6UW02|Q6UW02-2 (UniProt Q6UW02), 1.1 ± 0.21.
In the case of “H0YIE9|O94952|O94952-1|Q4G104 (UniProt O94952)”, the NP40-soluble protein abundance came to 1.19 ± 0.045.
For G5E9Z2|Q96KA5|Q96KA5-2 (UniProt Q96KA5), the NP40-soluble protein abundance stood at 1.09 ± 0.049.
Next, “A8MQB8|G3V0J0|Q06787|Q06787-2|Q06787-3|Q06787-4|Q06787-5|Q06787-6|Q06787-7|Q06787-8|Q06787-9 (UniProt Q06787)”: 1.05 ± 0.041.
As for A0A0C4DGS0|P56556 (UniProt P56556), the NP40-soluble protein abundance is 0.947 ± 0.069.
As for E7EX48|P51957|P51957-3 (UniProt P51957), the NP40-soluble protein abundance amounted to 1.01 ± 0.097.
Next, H0YEN5|P15880 (UniProt P15880): 0.979 ± 0.063; “C9IY68|C9J384|Q9BQ75|Q9BQ75-2 (UniProt Q9BQ75)”: 0.945 ± 0.058; B4E1Q4|O14730|O14730-2 (UniProt O14730): 0.965 ± 0.1.
Next, “E7EN86|P52747|P52747-2|P52747-3 (UniProt P52747)”: 1.06 ± 0.038.
Next, A6NFX8|Q9UKK9 (UniProt Q9UKK9): 1.05 ± 0.036.
Take F5H136|P17987 (UniProt P17987): the NP40-soluble protein abundance was 0.988 ± 0.02.
In the case of “E9PKP7|E9PLT2|P17480|P17480-2 (UniProt P17480)”, the NP40-soluble protein abundance came out at 1.02 ± 0.025.
For A0A087X256|Q2M389 (UniProt Q2M389) the value was 1.04 ± 0.058; for E9PSH8|P07766 (UniProt P07766), 0.955 ± 0.049; for D6RAN8|H7C5U8|Q9P0M9 (UniProt Q9P0M9), 1.09 ± 0.38.
For “G5E953|Q13615|Q13615-2|Q13615-3 (UniProt Q13615)” the value was 1.01 ± 0.036.
Next, H3BMU3|O60268|O60268-3 (UniProt O60268): 0.928 ± 0.032; “F8W0Q9|Q8NEY8-2|Q8NEY8-8|Q8NEY8-9|Q8NEY8-3|Q8NEY8 (UniProt Q8NEY8)”: 1.01 ± 0.022; C9J8R4|C9JVE2|Q96GG9 (UniProt Q96GG9): 0.935 ± 0.042.
As to A0A087WXI1|Q6NVY1 (UniProt Q6NVY1), the NP40-soluble protein abundance was determined as 0.948 ± 0.045.
